Broadly, the AC50 is the concentration giving half of the maximal activity seen.

Inconclusive results are not listed. The source made the active and inactive calls. Rule for the calls, unless noted: active = hit-call score of the fitted dose curve at least 0.9, where 1 is the maximum; inconclusive = response in the unintended direction; inactive = score below 0.9.

Assay [1] is described as follows: ATG_TAL_CIS: Attagene CIS-FACTORIAL HepG2 Assay for human TAL Basal Promoter (AID 2282966; active = hit-call score of the fitted dose curve at least 0.9, where 1 is the maximum; inactive = score below 0.9;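 note: background control endpoint measuring basal TAL promoter reporter mRNA not a specific factor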). Conditions: HepG2 Attagene cis-factorial TAL promoter reporter; actives raise or lower the signal. The procedure, abridged:
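Endogenous transcription-factor activity is sensed in HepG2 cells through transfected cis-promoter reporter constructs. After 24 h dosing, reporter transcripts are quantified by RT-PCR and capillary electrophoresis. Gain or loss of signal is fitted relative to DMSO.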

Assay [2] in a line: ATG_TGFb_CIS: Attagene CIS-FACTORIAL HepG2 Assay for human Transforming Growth Factor (TGF) (AID 2282967; active = hit-call score of the fitted dose curve at least 0.9, where 1 is the maximum; inactive = score below 0.9). Conditions: HepG2 Attagene CIS TGFb reporter, mRNA transcription; actives raise or lower the signal. The procedure, abridged:
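Transient MRTU transfection of HepG2 (FuGene 6). Dose 24 h. TriZol RNA, oligo(dT) RT, PCR, 6-FAM primer extension, HpaI cut, CE. Bidirectional fit, DMSO = baseline.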

Assay [3] in a line: ATG_VDRE_CIS: Attagene CIS-FACTORIAL HepG2 Assay for human Vitamin D Receptor Element (VDRE) (AID 2282968; active = hit-call score of the fitted dose curve at least 0.9, where 1 is the maximum; inactive = score below 0.9). Conditions: HepG2 VDRE cis-reporter transcription, actives raise or lower the signal. The procedure, abridged:
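Compounds were applied for 24 h to HepG2 cells transfected with promoter-regulated reporter units. Total RNA was reverse-transcribed, and reporter amplicons were fluorescently labelled and sized by capillary electrophoresis.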

Assay [4] concerns the target Nuclear receptor subfamily 1 group I member 3 (Homo sapiens) (UniProt Q14994). Description: ATG_CAR_TRANS: Attagene TRANS-FACTORIAL HepG2 Assay for human Constitutive Androstane Receptor (CAR) (AID 2282969).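 Note: activators raise reporter mRNA above DMSO so AC50 marks induction.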 Conditions: HepG2 Attagene TRANS-FACTORIAL CAR reporter. The procedure, abridged:
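Transiently transfected HepG2, multiplex TRANS reporters (CAR-Gal4 chimera driving GAL4-UAS reporter). 24 h dosing. Readout: reporter transcript by RT-PCR + capillary electrophoresis, fluorescence intensity; positive direction vs DMSO.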

Assay [5] deals with Estrogen receptor (Homo sapiens) (UniProt P03372). The assay can be described thus: ATG_ERa_TRANS: Attagene TRANS-FACTORIAL HepG2 Assay for human Estrogen Receptor alpha (ERa) (AID 2282970). Conditions: HepG2 Attagene TRANS ERa GAL4 reporter, mRNA. The procedure, abridged: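 Transfected HepG2 cells carrying GAL4-UAS-driven reporter units were dosed for 24 hours. Total RNA was reverse-transcribed, reporter sequences PCR-amplified, FAM-labelled, HpaI-digested and resolved by capillary electrophoresis. Increases over DMSO control defined activity.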
Chain of Estrogen receptor (Homo sapiens) (P03372 whole entry, looked up, the tested form may be a part): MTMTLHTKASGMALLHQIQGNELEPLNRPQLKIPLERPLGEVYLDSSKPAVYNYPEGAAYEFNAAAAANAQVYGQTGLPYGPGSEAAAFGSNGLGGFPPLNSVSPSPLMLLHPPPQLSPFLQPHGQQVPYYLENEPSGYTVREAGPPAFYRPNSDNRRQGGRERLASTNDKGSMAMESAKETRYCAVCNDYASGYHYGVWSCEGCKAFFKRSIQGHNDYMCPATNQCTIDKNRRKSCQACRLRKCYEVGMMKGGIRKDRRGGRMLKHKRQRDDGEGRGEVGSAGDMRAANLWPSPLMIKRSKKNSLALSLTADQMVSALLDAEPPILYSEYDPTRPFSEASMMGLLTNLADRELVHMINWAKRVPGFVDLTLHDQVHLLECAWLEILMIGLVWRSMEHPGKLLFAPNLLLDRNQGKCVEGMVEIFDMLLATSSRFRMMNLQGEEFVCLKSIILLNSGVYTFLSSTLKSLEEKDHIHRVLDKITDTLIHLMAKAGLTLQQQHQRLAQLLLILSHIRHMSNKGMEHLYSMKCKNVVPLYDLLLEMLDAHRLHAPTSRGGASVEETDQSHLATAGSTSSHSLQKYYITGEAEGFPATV

For assay [6], the target named is X-box-binding protein 1 (Homo sapiens) (UniProt P17861). The assay can be described thus: ATG_Xbp1_CIS: Attagene CIS-FACTORIAL HepG2 Assay for human X-box Binding Protein 1 (XBP1) (AID 2282972; active = hit-call score of the fitted dose curve at least 0.9, where 1 is the maximum; inactive = score below 0.9). As to conditions: HepG2 XBP1 cis-element reporter, Attagene multiplex; actives raise or lower the signal. The procedure, abridged: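 Human hepatoma HepG2, cis-element reporter system, 24 h treatment; mRNA quantified by RT-PCR/CE fluorescence; fit relative to DMSO.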
Chain of X-box-binding protein 1 (Homo sapiens) (P17861 whole entry, looked up): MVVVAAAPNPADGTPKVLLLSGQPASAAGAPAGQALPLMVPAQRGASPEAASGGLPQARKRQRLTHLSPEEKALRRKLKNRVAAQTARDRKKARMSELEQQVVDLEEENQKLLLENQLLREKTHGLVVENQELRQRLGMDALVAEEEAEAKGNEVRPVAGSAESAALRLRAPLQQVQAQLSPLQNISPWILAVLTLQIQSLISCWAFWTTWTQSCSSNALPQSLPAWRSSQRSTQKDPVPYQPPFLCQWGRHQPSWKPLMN

Assay [7] is described as follows: ATG_M_19_TRANS: Attagene TRANS-FACTORIAL HepG2 Assay for M19 Transcription Factor (Internal Marker) (AID 2282974). Conditions: HepG2 Attagene TRANS-FACTORIAL M19 internal marker reporter. The procedure, abridged:
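Transfected HepG2 (GAL4-UAS MRTUs), 24 h compound, TriZol RNA, DNase-treated RT, reporter PCR, FAM label, HpaI digest, CE fluorescence; gain vs DMSO.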

Assay [8] addresses Oxysterols receptor LXR-beta (Homo sapiens) (UniProt P55055). Description: ATG_LXRb_TRANS: Attagene TRANS-FACTORIAL HepG2 Assay for human Liver X Receptor beta (LXRb) (AID 2282981). Conditions: HepG2 Attagene TRANS GAL4-LXRb reporter, mRNA. The procedure, abridged: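 Multiplexed reporter assay, HepG2, 24 h dosing. Fluorescence of labelled RT-PCR products after capillary electrophoresis gives transcript level; positive fitting direction relative to DMSO.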

In assay [9] the target is Transcriptional activator Myb (Homo sapiens) (UniProt P10242). The assay can be described thus: ATG_Myb_CIS: Attagene CIS-FACTORIAL HepG2 Assay for human Myeloblastosis (Myb) Proto-Oncogene Transcription Factor (AID 2282986; active = hit-call score of the fitted dose curve at least 0.9, where 1 is the maximum; inactive = score below 0.9). As to conditions: HepG2 Attagene CIS-FACTORIAL Myb reporter transcription; actives raise or lower the signal. The procedure, abridged: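 After 24 h of compound dosing, total RNA from transfected HepG2 cells is reverse-transcribed and the reporter sequences amplified, labeled and separated by capillary electrophoresis. Values come from bidirectional fitting against DMSO.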
Chain of Transcriptional activator Myb (Homo sapiens) (P10242 whole entry, looked up): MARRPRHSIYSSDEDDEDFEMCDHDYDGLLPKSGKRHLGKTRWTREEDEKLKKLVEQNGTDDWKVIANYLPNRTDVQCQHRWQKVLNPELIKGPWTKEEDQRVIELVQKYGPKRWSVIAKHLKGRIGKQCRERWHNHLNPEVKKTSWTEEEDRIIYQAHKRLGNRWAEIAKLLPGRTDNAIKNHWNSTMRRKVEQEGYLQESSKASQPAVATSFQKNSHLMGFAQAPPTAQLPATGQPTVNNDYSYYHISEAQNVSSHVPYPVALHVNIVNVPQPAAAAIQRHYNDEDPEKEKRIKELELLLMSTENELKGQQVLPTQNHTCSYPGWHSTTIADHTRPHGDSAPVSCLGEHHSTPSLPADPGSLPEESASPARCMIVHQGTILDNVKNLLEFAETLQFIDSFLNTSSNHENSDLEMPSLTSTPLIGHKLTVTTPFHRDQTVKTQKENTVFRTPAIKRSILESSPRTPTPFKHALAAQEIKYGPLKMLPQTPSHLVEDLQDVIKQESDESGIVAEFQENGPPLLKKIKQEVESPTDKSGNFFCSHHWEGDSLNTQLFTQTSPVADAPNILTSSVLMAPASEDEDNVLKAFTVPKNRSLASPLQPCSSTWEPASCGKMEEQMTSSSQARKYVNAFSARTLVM

Assay [10] addresses Nuclear respiratory factor 1 (Homo sapiens) (UniProt Q16656). Description: ATG_NRF1_CIS: Attagene CIS-FACTORIAL HepG2 Assay for human Nuclear Respiratory Factor 1 (NRF1) Orphan Gene (AID 2282987; active = hit-call score of the fitted dose curve at least 0.9, where 1 is the maximum; inactive = score below 0.9). As to conditions: HepG2 NRF1 cis-element reporter, Attagene multiplex; actives raise or lower the signal. The procedure, abridged: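 Measured: fluorescent reporter-specific RT-PCR products from transfected HepG2 cells, separated by capillary electrophoresis. Exposure lasted 24 h. Analysis used bidirectional curve fitting with DMSO as negative control.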

Assay [11] deals with Steroid hormone receptor ERR1 (Homo sapiens) (UniProt P11474). The assay can be described thus: ATG_ERRa_TRANS: Attagene TRANS-FACTORIAL HepG2 Assay for human Estrogen-Related Receptor alpha (ERRa) (AID 2282971). Conditions: HepG2 Attagene TRANS reporter, ERRa transactivation. The procedure, abridged: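 HepG2 cells were transiently transfected with multiple GAL4-UAS reporter units, then dosed with compound for 24 h. Total RNA was reverse-transcribed, reporter cDNA PCR-amplified and fluorescently labelled, and fragments resolved by capillary electrophoresis; induction was compared with DMSO.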
Chain of Steroid hormone receptor ERR1 (Homo sapiens) (P11474 whole entry, looked up, the tested form may be a part): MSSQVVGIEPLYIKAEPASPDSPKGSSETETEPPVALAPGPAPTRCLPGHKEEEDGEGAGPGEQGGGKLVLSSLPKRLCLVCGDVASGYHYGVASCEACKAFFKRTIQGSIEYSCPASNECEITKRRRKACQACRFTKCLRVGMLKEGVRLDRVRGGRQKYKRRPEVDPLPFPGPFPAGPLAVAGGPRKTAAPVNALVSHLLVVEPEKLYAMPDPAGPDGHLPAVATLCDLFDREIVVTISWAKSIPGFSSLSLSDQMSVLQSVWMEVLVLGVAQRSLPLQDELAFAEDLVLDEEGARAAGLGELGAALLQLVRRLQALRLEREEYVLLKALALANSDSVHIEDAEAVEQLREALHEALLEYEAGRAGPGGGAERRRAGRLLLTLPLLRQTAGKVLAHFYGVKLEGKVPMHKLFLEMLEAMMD

For assay [12], the target named is Hepatocyte nuclear factor 4-alpha (Homo sapiens) (UniProt P41235). Description: ATG_HNF4a_TRANS: Attagene TRANS-FACTORIAL HepG2 Assay for human Hepatocyte Nuclear Factor 4 alpha (HNF4a) (AID 2282982). As to conditions: HepG2 HNF4a transactivation reporter, mRNA readout. The procedure, abridged: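 Endpoint reflects transcriptional activation of a GAL4-UAS reporter by an HNF4a-GAL4 chimera in transfected HepG2 cells, 24 h post-dosing. Fluorescence from RT-PCR products separated by capillary electrophoresis; DMSO baseline.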

Assay [13] in a line: ATG_M_06_TRANS: Attagene TRANS-FACTORIAL HepG2 Assay for M06 Transcription Factor (Internal Marker) (AID 2282983). As to conditions: HepG2 Attagene TRANS M06 internal marker reporter. The procedure, abridged: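 Human liver HepG2 cells bearing transiently transfected chimeric NR-GAL4 reporter units were treated with chemicals for 24 h. Total RNA was reverse-transcribed, reporter sequences amplified and labelled, then quantified by capillary electrophoresis. Activity was fitted upward relative to DMSO.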

Assay [14] is described as follows: ATG_M_32_TRANS: Attagene TRANS-FACTORIAL HepG2 Assay for M32 Transcription Factor (Internal Marker) (AID 2282984).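 Note: transcript level of a background control reporter unit measured by RT-PCR and capillary electrophoresis.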 As to conditions: HepG2 Attagene TRANS M32 internal marker reporter. The procedure, abridged: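 Internal-marker readout from a multiplexed transcription reporter panel. HepG2 cells were transfected with GAL4-UAS reporter units, treated 24 hours, and reporter transcript levels determined by fluorescence after RT-PCR and capillary separation.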

Assay [15] has as its target Bile acid receptor (Homo sapiens) (UniProt Q96RI1). Description: ATG_FXR_TRANS: Attagene TRANS-FACTORIAL HepG2 Assay for Farnesoid X Receptor (FXR) (AID 2282979).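 Note: hits raise reporter mRNA above DMSO so AC50 marks FXR activation.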 As to conditions: HepG2 Attagene TRANS FXR-GAL4 reporter transcription. The procedure, abridged: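 Chimeric FXR-GAL4 activity in transiently transfected human HepG2 liver cells is scored as induction of reporter mRNA after 24 h of dosing. Detection uses RT-PCR with fluorescent labelling and capillary electrophoresis, with DMSO serving as baseline.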

For assay [16], the target named is Nuclear receptor subfamily 4 group A member 2 (Homo sapiens) (UniProt P43354). Description: ATG_NURR1_TRANS: Attagene TRANS-FACTORIAL HepG2 Assay for human Nuclear Receptor Related Protein 1 (NURR1) (AID 2282985). As to conditions: HepG2 Attagene TRANS reporter, mRNA readout. The procedure, abridged:
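Endpoint: reporter mRNA increase relative to DMSO. HepG2 cells transfected with reporter units, treated 24 h; RNA processed by RT-PCR, labelling, HpaI digestion and capillary electrophoresis.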

Assay [17] deals with Estrogen-related receptor gamma (Homo sapiens) (UniProt P62508). The assay can be described thus: ATG_ERRg_TRANS: Attagene TRANS-FACTORIAL HepG2 Assay for human Estrogen-Related Receptor gamma (ERRg) (AID 2282977).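 Note: hits increase reporter signal over DMSO so potencies reflect activators.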 As to conditions: HepG2 Attagene TRANS reporter, ERRg transactivation. The procedure, abridged:
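Induction of reporter transcripts through a chimeric NR-Gal4 protein is quantified in transfected human HepG2 liver cells after 24 h chemical exposure, using RT-PCR with capillary electrophoresis detection and DMSO as baseline.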

The target of assay [18] is Glucocorticoid receptor (Homo sapiens) (UniProt P04150). Description: ATG_GR_TRANS: Attagene TRANS-FACTORIAL HepG2 Assay for human Glucocorticoid Receptor (GR) (AID 2282978).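 Note: activators score as hits since higher reporter transcript over DMSO is fitted.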 As to conditions: HepG2 Attagene TRANS GR reporter, mRNA transcription. The procedure, abridged: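 After 24 h incubation with test chemical, transfected HepG2 cells were lysed for RNA; reporter cDNA was amplified, FAM-labelled, HpaI-digested and sized on a capillary analyser. Signal gain relative to DMSO was scored.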

Assay [19] concerns the target Oxysterols receptor LXR-alpha (Homo sapiens) (UniProt Q13133). Description: ATG_LXRa_TRANS: Attagene TRANS-FACTORIAL HepG2 Assay for human Liver X Receptor alpha (LXRa) (AID 2282980). Conditions: HepG2 Attagene TRANS reporter, LXRa transactivation. The procedure, abridged:
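Transient HepG2 transfectants, 24 h dosing, RT-PCR/CE mRNA reporter quantitation; gain-of-signal vs DMSO.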

Chain of Nuclear respiratory factor 1 (Homo sapiens) (Q16656 whole entry, looked up): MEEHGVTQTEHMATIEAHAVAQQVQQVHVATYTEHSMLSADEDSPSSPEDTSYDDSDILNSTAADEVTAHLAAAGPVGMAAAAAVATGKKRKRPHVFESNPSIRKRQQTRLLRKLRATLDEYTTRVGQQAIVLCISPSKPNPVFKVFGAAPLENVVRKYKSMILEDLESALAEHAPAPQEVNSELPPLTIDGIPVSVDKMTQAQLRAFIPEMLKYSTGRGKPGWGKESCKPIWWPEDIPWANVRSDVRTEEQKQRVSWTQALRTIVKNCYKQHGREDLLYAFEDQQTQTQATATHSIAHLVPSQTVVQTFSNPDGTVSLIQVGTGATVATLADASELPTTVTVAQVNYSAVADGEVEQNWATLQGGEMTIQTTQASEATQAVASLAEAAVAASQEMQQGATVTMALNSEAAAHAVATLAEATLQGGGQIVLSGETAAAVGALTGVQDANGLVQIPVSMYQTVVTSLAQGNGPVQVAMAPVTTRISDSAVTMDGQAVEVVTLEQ
Chain of Nuclear receptor subfamily 4 group A member 2 (Homo sapiens) (P43354 whole entry, looked up): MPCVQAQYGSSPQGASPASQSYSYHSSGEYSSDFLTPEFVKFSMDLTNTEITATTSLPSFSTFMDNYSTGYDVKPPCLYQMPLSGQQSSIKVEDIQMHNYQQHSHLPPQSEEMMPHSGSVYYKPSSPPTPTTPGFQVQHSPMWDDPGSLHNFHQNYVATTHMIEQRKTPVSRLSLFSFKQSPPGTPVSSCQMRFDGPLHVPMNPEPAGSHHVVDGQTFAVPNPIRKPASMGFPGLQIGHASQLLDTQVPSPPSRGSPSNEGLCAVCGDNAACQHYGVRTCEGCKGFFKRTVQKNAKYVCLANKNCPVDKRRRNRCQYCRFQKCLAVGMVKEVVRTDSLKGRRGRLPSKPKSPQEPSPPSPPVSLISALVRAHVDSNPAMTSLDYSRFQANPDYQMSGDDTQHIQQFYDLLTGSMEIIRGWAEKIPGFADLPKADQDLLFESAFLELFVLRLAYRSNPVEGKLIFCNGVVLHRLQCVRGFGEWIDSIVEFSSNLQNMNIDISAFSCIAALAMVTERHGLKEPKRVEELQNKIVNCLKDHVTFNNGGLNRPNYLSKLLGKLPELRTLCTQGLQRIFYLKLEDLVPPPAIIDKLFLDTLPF
Chain of Oxysterols receptor LXR-beta (Homo sapiens) (P55055 whole entry, looked up, the tested form may be a part): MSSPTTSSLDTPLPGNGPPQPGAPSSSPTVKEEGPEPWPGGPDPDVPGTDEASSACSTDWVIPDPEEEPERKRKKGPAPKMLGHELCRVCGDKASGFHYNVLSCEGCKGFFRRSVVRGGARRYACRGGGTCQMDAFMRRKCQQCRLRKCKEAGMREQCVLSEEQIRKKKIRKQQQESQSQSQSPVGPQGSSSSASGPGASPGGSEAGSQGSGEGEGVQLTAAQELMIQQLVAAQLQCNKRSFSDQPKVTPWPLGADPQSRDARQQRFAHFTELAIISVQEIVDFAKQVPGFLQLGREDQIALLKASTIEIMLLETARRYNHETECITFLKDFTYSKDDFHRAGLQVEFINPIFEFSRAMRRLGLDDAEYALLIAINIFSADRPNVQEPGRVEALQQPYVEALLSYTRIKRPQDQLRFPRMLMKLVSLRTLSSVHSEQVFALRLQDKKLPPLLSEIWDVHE
Chain of Nuclear receptor subfamily 1 group I member 3 (Homo sapiens) (Q14994 whole entry, looked up, the tested form may be a part): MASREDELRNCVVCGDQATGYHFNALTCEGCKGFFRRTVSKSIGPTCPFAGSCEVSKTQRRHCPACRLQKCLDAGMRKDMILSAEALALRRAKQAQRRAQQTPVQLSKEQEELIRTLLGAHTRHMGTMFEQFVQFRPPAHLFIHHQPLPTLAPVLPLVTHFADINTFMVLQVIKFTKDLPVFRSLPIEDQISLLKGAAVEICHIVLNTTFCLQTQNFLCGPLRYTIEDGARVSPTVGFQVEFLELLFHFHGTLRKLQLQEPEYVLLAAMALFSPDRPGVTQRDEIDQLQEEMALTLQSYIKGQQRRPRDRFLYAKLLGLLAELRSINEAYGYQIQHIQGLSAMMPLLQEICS
Chain of Bile acid receptor (Homo sapiens) (Q96RI1 whole entry, looked up, the tested form may be a part): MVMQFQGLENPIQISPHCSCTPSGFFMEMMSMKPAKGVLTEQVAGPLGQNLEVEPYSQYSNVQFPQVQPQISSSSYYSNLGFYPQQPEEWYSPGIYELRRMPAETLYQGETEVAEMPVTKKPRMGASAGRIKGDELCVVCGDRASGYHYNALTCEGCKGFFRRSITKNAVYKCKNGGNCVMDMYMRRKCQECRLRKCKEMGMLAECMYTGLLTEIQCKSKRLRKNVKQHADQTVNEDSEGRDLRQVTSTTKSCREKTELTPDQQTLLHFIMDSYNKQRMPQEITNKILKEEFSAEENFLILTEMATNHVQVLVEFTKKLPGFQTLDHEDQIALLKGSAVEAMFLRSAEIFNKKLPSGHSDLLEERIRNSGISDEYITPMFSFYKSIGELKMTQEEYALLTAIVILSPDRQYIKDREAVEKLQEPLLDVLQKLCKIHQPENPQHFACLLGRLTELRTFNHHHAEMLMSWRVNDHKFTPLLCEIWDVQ
Chain of Estrogen-related receptor gamma (Homo sapiens) (P62508 whole entry, looked up, the tested form may be a part): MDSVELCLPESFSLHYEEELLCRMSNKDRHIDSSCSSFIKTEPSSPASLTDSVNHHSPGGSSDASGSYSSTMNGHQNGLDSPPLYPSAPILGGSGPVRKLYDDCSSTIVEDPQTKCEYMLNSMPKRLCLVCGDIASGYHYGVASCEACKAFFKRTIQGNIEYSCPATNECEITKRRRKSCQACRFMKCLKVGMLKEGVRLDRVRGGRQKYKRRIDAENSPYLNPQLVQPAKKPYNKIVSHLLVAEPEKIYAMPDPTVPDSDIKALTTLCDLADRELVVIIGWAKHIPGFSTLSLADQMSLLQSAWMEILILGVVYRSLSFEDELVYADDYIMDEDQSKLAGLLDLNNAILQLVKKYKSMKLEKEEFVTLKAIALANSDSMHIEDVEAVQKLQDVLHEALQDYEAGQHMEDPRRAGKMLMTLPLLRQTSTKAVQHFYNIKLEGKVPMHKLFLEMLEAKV

As to `CCCCCCCCCCCCCOP(=O)(O)O`, the call in assay [1], in assay [2], in assay [3], in [4], in assay [5] and in [6] was inactive. For the same compound, the result in assay [7], in assay [8], in assay [9] and in assay [10] was inactive.
Take `O=C(Oc1ccccc1)c1ccc2ccccc2c1O`: the result in [1], in assay [4], in assay [5], in [11], in assay [8] and in assay [12] was inactive. For the same compound, the compound was classed as inactive in assay [13], in assay [14] and in assay [10]. In addition, the concentration at half-maximal activity (AC50) in assay [2] was 49 µM (active); in assay [3] it was 26.4 µM (active); in assay [6] it was 38.6 µM (active).
Consider `C=CCCCCCCCCC(=O)OCCCC`, for which the compound was classed as inactive in assay [1], in [2], in [3], in assay [4], in assay [5] and in assay [6]. The compound was classed as inactive in [7], in assay [15], in assay [8], in assay [12], in assay [14] and in assay [16]. Further, the compound was classed as inactive in assay [9] and in [10].
On to `Nc1ncn([C@@H]2O[C@H](CO)[C@@H](O)[C@H]2O)c(=O)n1`, for which the result in assay [1], in [2], in assay [3], in assay [4], in assay [5] and in assay [6] was inactive. The call in assay [7], in assay [17], in assay [8], in assay [14], in assay [16] and in [9] was inactive. Moreover, the call in [10] was inactive.
Take `O=C1c2cccc(O)c2C(=O)c2c(O)cc(CO)cc21`: the compound was called inactive in assay [1], in [2], in assay [3], in assay [4], in assay [11] and in assay [6]. Also, the outcome in assay [7], in [17], in assay [18], in [15], in assay [19] and in assay [16] was inactive. Besides, the result in assay [9] and in [10] was inactive. In assay [5], the AC50 was 5.81 µM (active).

Values taken from PubChem BioAssay (EPA / NIEHS).
